Results published in PubChem BioAssay (NCI).
About 83,000 compounds went through this panel and 20% of them were active in at least one assay; those are over-represented in the sample as a whole.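 Treatment: one concentration, 48 hours, 96-well format. Scoring: percent growth, with anything below 10 considered active.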 The source made the active and inactive calls.

How the values were obtained:
Assay in all cases: NCI-60 one-dose screen, 48 h (100 = growth as untreated, 0 = no growth, -100 = all killed)
Settings in all cases: 10 µM unless noted
RPMI-8226 leukemia = test system: RPMI-8226 leukemia
OVCAR-8 ovarian = test system: OVCAR-8 ovarian
OVCAR-5 ovarian = test system: OVCAR-5 ovarian
OVCAR-4 ovarian = test system: OVCAR-4 ovarian
SK-OV-3 ovarian = test system: SK-OV-3 ovarian
OVCAR-3 ovarian = test system: OVCAR-3 ovarian
HS 578T breast = test system: HS 578T breast
NCI/ADR-RES ovarian = test system: NCI/ADR-RES ovarian
T-47D breast = test system: T-47D breast
BT-549 breast = test system: BT-549 breast
MDA-MB-435 melanoma = test system: MDA-MB-435 melanoma
SW-620 colon = test system: SW-620 colon
MCF7 breast = test system: MCF7 breast
HCT-116 colon = test system: HCT-116 colon
HCC-2998 colon = test system: HCC-2998 colon
KM12 colon = test system: KM12 colon
IGROV1 ovarian = test system: IGROV1 ovarian

Measured: growth

CCCCCCOc1ccc(C2(Cl)c3ccccc3N(C)c3ccccc32)cc1
inactive: RPMI-8226 leukemia 47.5% | OVCAR-8 ovarian 38.7% | OVCAR-5 ovarian 107% | OVCAR-4 ovarian 41.3% | SK-OV-3 ovarian 60.7% | OVCAR-3 ovarian 32.1% | HS 578T breast 54.7% | NCI/ADR-RES ovarian 52.3% | T-47D breast 44.2% | BT-549 breast 86.5% | HCT-116 colon 16.1% | HCC-2998 colon 59.8% | KM12 colon 62.9%
active: MDA-MB-435 melanoma -23.5% | SW-620 colon 7.18% | MCF7 breast 0.626%

O=C1CCC(=O)N1Cc1ccccc1
inactive: RPMI-8226 leukemia 109% | OVCAR-8 ovarian 108% | OVCAR-5 ovarian 97.7% | OVCAR-4 ovarian 96.9% | SK-OV-3 ovarian 113% | OVCAR-3 ovarian 102% | HS 578T breast 102% | NCI/ADR-RES ovarian 89.8% | T-47D breast 113% | BT-549 breast 111% | MDA-MB-435 melanoma 99.4% | SW-620 colon 100% | MCF7 breast 91.5% | HCT-116 colon 98.6% | HCC-2998 colon 101% | KM12 colon 96.4%

CC(Br)C(O)c1cc2c(cc1Br)OCO2 (configuration not stated)
inactive: RPMI-8226 leukemia 101% | OVCAR-8 ovarian 109% | OVCAR-5 ovarian 108% | OVCAR-4 ovarian 105% | SK-OV-3 ovarian 118% | OVCAR-3 ovarian 109% | HS 578T breast 103% | NCI/ADR-RES ovarian 105% | T-47D breast 100% | BT-549 breast 96.6% | MDA-MB-435 melanoma 110% | SW-620 colon 104% | MCF7 breast 93% | HCT-116 colon 101% | HCC-2998 colon 111% | KM12 colon 108%

COc1ccc(C(=O)/C=C/c2cc(C(=O)c3cc(OC)c(OC)c(OC)c3)ccc2OC)cc1
inactive: RPMI-8226 leukemia 14.6% | OVCAR-8 ovarian 43.8% | OVCAR-5 ovarian 45% | SK-OV-3 ovarian 90% | IGROV1 ovarian 62.2% | OVCAR-3 ovarian 60.6% | HS 578T breast 62.5% | NCI/ADR-RES ovarian 26.5% | T-47D breast 68% | BT-549 breast 73.7% | MDA-MB-435 melanoma 51.8% | SW-620 colon 13.8% | MCF7 breast 20.9% | HCT-116 colon 19.8% | HCC-2998 colon 93.1% | KM12 colon 40.6%

COc1cc2c3c(c(=O)oc2cc1OS(=O)(=O)c1ccc(C(F)(F)F)cc1)CCCCC3
inactive: RPMI-8226 leukemia 84.8% | OVCAR-8 ovarian 93.8% | OVCAR-5 ovarian 79.6% | SK-OV-3 ovarian 83% | IGROV1 ovarian 86.7% | OVCAR-3 ovarian 87.9% | HS 578T breast 56.4% | NCI/ADR-RES ovarian 76.3% | T-47D breast 80.9% | BT-549 breast 75.4% | MDA-MB-435 melanoma 91.6% | SW-620 colon 102% | MCF7 breast 89.6% | HCT-116 colon 66.6% | HCC-2998 colon 97.6% | KM12 colon 92.1%

O=c1c2cccc3c(Nc4ccc(F)cc4)ccc(c32)c2nc3ccccc3n12
inactive: RPMI-8226 leukemia 57.4% | OVCAR-8 ovarian 89.3% | OVCAR-5 ovarian 84.8% | OVCAR-4 ovarian 76% | SK-OV-3 ovarian 101% | OVCAR-3 ovarian 94% | HS 578T breast 73.6% | NCI/ADR-RES ovarian 91.4% | T-47D breast 23.4% | BT-549 breast 87.5% | MDA-MB-435 melanoma 99.6% | SW-620 colon 88% | MCF7 breast 10.1% | HCT-116 colon 93.9% | HCC-2998 colon 76.1% | KM12 colon 74.4%

Cc1cc(C(=O)CSc2nc3ccccc3c(=O)[nH]2)c(C)n1C
active: IGROV1 ovarian -33.9% | HS 578T breast -35.7%
inactive: OVCAR-8 ovarian 96.4% | OVCAR-5 ovarian 90.8% | OVCAR-4 ovarian 123% | SK-OV-3 ovarian 108% | OVCAR-3 ovarian 91% | NCI/ADR-RES ovarian 103% | T-47D breast 79.9% | BT-549 breast 89.8% | MDA-MB-435 melanoma 101% | SW-620 colon 102% | MCF7 breast 95.1% | HCT-116 colon 106% | HCC-2998 colon 72.9% | KM12 colon 96.7%

c1ccn2nnnc2c1
inactive: OVCAR-8 ovarian 105% | OVCAR-5 ovarian 105% | IGROV1 ovarian 113% | OVCAR-3 ovarian 70.6% | HS 578T breast 105% | NCI/ADR-RES ovarian 102% | BT-549 breast 67.2% | MDA-MB-435 melanoma 99.5% | SW-620 colon 106% | MCF7 breast 93.1% | HCT-116 colon 87.5% | HCC-2998 colon 91.6% | KM12 colon 99.5%

CC[C@H](C)[C@H]1NC(=O)[C@@H](N[C@](C)(O)[C@@H](N)CC(C)C)[C@@H](C)OC(=O)[C@H](Cc2ccc(OC)cc2)N(C)C(=O)[C@@H]2CCCN2C(=O)[C@H](CC(C)C)NC(=O)[C@@H](C)C(=O)[C@H](C(C)C)OC(=O)C[C@@H]1O
active: RPMI-8226 leukemia -33% | OVCAR-8 ovarian -13.6% | OVCAR-5 ovarian -14.9% | SK-OV-3 ovarian -13% | IGROV1 ovarian -13.4% | OVCAR-3 ovarian -20.8% | HS 578T breast -4.99% | T-47D breast -15.4% | BT-549 breast -45.9% | MDA-MB-435 melanoma -35.4% | SW-620 colon 0.636% | MCF7 breast 2.76% | HCT-116 colon -15.1% | HCC-2998 colon -26.8% | KM12 colon -14.8%
inactive: NCI/ADR-RES ovarian 37.4%

C=C1C(=O)O[C@H]2[C@H]1CC/C(COC(=O)NCCc1cccc(OC)c1)=C\CC[C@@]1(C)O[C@@H]21
inactive: RPMI-8226 leukemia 25.1% | OVCAR-8 ovarian 17.4% | OVCAR-5 ovarian 75.1% | SK-OV-3 ovarian 90.3% | HS 578T breast 57.9% | NCI/ADR-RES ovarian 80% | T-47D breast 20.4% | BT-549 breast 27.8% | MDA-MB-435 melanoma 39.6% | MCF7 breast 14.7% | HCC-2998 colon 83.5% | KM12 colon 63.7%
active: OVCAR-3 ovarian -20% | SW-620 colon -10.8% | HCT-116 colon -63.9%

COc1ccc(-c2cn[nH]c2-c2cc(OC)c3c(c2)OCCO3)cc1
inactive: OVCAR-8 ovarian 26.1% | OVCAR-5 ovarian 48.1% | OVCAR-4 ovarian 73.7% | SK-OV-3 ovarian 15.9% | IGROV1 ovarian 50.2% | T-47D breast 49.5% | BT-549 breast 53.3% | SW-620 colon 25.5% | MCF7 breast 19.6% | HCT-116 colon 10.5% | HCC-2998 colon 25.3%
active: OVCAR-3 ovarian -36.6% | HS 578T breast 3.05% | NCI/ADR-RES ovarian 9.78% | KM12 colon 3.46%

Cc1ccccc1C(=O)c1ccccc1C(=O)O
inactive: RPMI-8226 leukemia 102% | OVCAR-8 ovarian 107% | OVCAR-5 ovarian 111% | OVCAR-4 ovarian 114% | SK-OV-3 ovarian 118% | OVCAR-3 ovarian 107% | HS 578T breast 106% | NCI/ADR-RES ovarian 108% | T-47D breast 107% | BT-549 breast 106% | SW-620 colon 102% | MCF7 breast 100% | HCT-116 colon 103% | HCC-2998 colon 105% | KM12 colon 107%

Cc1ccc(Cn2c(-c3cccs3)nc3ccccc32)cc1
inactive: RPMI-8226 leukemia 77.8% | OVCAR-8 ovarian 82.3% | OVCAR-5 ovarian 98.8% | SK-OV-3 ovarian 100% | IGROV1 ovarian 81.8% | OVCAR-3 ovarian 93.9% | HS 578T breast 89.2% | NCI/ADR-RES ovarian 85.6% | T-47D breast 72.5% | BT-549 breast 128% | MDA-MB-435 melanoma 111% | SW-620 colon 81.2% | MCF7 breast 87.7% | HCT-116 colon 76.5% | HCC-2998 colon 94.9% | KM12 colon 96%
